Test [1] concerns the target Aryl hydrocarbon receptor (Homo sapiens) (UniProt P35869). Nature of the test: qHTS assay to identify small molecule that activate the aryl hydrocarbon receptor (AhR) signaling pathway (AID 743085).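 Further: HG2L7.5c1 human HepG2 liver cells with stably integrated DRE-driven firefly reporter; series mostly up to about 70 µM; nearly all actives have a fitted effect of over 15% in size.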 Summed up: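 Reporter assay in engineered HepG2 line HG2L7.5c1, whose plasmid carries twenty dioxin responsive elements upstream of firefly luciferase. Treatment lasted 24 h at 37C; ONE-Glo luminescence gauged induction.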

For test [2], the target named is Peroxisome proliferator-activated receptor gamma (Homo sapiens) (UniProt P37231). Put plainly: qHTS assay to identify small molecule agonists of the peroxisome proliferator-activated receptor gamma (PPARg) signaling pathway (AID 743094; active means well fitted activation curve with a large enough effect in the signal ratio in the repeat runs, not every such curve was filed as active; the % refers to the signal ratio). Summed up:
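Agonism was assessed in a beta-lactamase reporter system, HEK293H cells with a stably integrated UAS-bla construct under PPARg control; the 17 h treatment at 37C preceded a 1 h room-temperature FRET substrate read.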

Test [3] can be described thus: qHTS assay for small molecule agonists of the antioxidant response element (ARE) signaling pathway - cell viability counter screen (AID 743203; calls by dose curve; further: nearly all actives have a fitted effect of over 55% in size; further: potency means the concentration at half of the fitted maximal effect). Summed up: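 ATP content via CellTiter-Glo luminescence served as the viability measure. Cells: ARE-bla HepG2, 2,000 per well. Exposure: 16 hrs, 37C/5% CO2.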
(qHTS replaces the single test concentration by a dilution series.)

Test [4] in a line: qHTS assay for small molecule activators of the heat shock response signaling pathway (AID 743210; active means well fitted activation curve with a large enough effect in the signal ratio in the repeat runs, with a control signal flat, not every such curve was filed as active; the % refers to the signal ratio;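 further: HeLa cells with beta-lactamase reporter driven by heat shock elements; series mostly up to about 63 µM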). A digest of the protocol:
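Following overnight attachment, HSE-bla HeLa cells received test compounds for 5 h at 37 C; beta-lactamase activity was then detected via FRET substrate fluorescence.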

Test [5] is described as follows: qHTS assay to identify small molecule that activate the aryl hydrocarbon receptor (AhR) signaling pathway - cell viability counter screen (AID 743086).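 Further: HepG2 liver cells carrying the AhR DRE luciferase reporter; series mostly up to about 70 µM; nearly all actives have a fitted effect of over 45% in size.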 A digest of the protocol: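 HepG2-AhR-luc (HG2L7.5c1) cells, 4000/well, treated 24 h at 37 C with compound; viability measured as CellTiter-Fluor fluorescence after 30 min in the same wells as the luciferase read.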

A short description of test [6]: qHTS assay for small molecule activators of the heat shock response signaling pathway - cell viability counter screen (AID 743209). Further: nearly all actives have a fitted effect of over 50% in size. Further: potency means the concentration at half of the fitted maximal effect. Summed up: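 Compounds dissolved in DMSO were added to overnight-plated HSE-bla HeLa cells and left 5 h at 37 C. Cell viability was quantified by luminescence using CellTiter-Glo.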
Test [7] in a line: qHTS assay to identify small molecule antagonists of the peroxisome proliferator-activated receptor gamma (PPARg) signaling pathway - cell viability counter screen (AID 743194). Further: nearly all actives have a fitted effect of over 55% in size. Further: potency means the concentration at half of the fitted maximal effect. Summed up: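 Cytotoxicity counter screen in PPARg-bla HEK293H cells, same wells as reporter assay. Compounds plus 50 nM rosiglitazone (final) for 17 h at 37 C, then viability read by CellTiter-Glo luminescence.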

Test [8] in a line: qHTS assay for small molecule agonists of the antioxidant response element (ARE) signaling pathway (AID 743202; active means well fitted activation curve with a large enough effect in the signal ratio in the repeat runs, not every such curve was filed as active; the % refers to the signal ratio; further: potency means the concentration at half of the fitted maximal effect). A digest of the protocol: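 HepG2 ARE-bla cells; 16 h treatment at 37 C; FRET-based beta-lactamase fluorescence read after 2 h substrate incubation at room temperature.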
Test [9] is described as follows: qHTS assay to identify aromatase inhibitors - cell viability counter screen (AID 743084).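 Further: cells stimulated with testosterone during compound exposure; nearly all actives have a fitted effect of over 55% in size.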
Test [10] concerns the target Peroxisome proliferator-activated receptor gamma (Homo sapiens) (UniProt P37231). Put plainly: qHTS assay to identify small molecule antagonists of the peroxisome proliferator-activated receptor gamma (PPARg) signaling pathway (AID 743191; calls by dose curve; further: series mostly up to about 63 µM; nearly all actives have a fitted effect of over 30% in size). A digest of the protocol:
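GeneBLAzer PPARg UAS-bla HEK293H cells, 5 h post-plating, exposed to compounds 17 h at 37C. LiveBLAzer B/G FRET substrate added for 1 h at room temperature; beta-lactamase reporter read by fluorescence intensity.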

Results filed as inconclusive are left out. Active and inactive are the calls of the source. Unless noted, the call rests on the fitted dose curve; in most records, active means well fitted curve in the direction sought with a large enough effect in the repeat runs; inconclusive means weak or mixed curves; inactive means no such curve, though single readings can be large; an effect the other way counts as inactive or inconclusive.

Drawing on PubChem BioAssay (Tox21), this text covers Potency and outcome for 35 compounds.

Sequence of Aryl hydrocarbon receptor (Homo sapiens) (P35869 whole entry, looked up): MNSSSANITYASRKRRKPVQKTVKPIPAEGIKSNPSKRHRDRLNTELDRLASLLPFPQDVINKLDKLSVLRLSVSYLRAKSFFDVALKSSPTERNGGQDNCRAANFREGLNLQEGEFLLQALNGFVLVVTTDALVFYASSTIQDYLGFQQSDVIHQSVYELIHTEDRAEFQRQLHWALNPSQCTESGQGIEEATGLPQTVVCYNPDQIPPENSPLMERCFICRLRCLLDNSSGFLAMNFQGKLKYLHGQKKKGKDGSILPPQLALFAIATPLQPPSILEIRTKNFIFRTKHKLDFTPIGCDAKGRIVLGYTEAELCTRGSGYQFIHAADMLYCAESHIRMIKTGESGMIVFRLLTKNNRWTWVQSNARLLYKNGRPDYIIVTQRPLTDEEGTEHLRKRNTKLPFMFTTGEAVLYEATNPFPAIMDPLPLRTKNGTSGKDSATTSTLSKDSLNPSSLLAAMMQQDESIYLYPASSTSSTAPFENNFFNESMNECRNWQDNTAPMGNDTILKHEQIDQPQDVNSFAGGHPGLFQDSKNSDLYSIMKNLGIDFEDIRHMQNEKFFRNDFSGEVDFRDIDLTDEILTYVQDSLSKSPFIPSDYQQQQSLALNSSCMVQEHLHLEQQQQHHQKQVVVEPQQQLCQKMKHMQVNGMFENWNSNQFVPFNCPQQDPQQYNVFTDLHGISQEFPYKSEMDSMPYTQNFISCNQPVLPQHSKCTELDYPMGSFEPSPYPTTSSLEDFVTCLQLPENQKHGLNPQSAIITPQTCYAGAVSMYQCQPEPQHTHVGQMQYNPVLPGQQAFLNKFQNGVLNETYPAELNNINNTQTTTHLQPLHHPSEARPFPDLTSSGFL
Sequence of Peroxisome proliferator-activated receptor gamma (Homo sapiens) (P37231 whole entry, looked up): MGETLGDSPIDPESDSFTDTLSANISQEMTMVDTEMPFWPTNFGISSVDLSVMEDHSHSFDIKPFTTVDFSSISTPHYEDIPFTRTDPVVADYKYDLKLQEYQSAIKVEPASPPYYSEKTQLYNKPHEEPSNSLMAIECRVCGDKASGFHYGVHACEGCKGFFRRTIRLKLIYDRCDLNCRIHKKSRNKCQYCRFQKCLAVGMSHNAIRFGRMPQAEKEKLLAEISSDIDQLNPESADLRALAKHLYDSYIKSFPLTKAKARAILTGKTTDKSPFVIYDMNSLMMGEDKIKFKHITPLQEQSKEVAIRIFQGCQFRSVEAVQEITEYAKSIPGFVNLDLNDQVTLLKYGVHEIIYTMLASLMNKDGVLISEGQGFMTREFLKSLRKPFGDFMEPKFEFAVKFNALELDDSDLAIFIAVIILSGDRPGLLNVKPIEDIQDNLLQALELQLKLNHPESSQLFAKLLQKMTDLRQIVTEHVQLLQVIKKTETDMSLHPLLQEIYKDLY

For `O=[N+]([O-])c1cc[n+]([O-])cc1`, the Potency entry in [1] and in [2] was “inactive” throughout. For the same compound, the Potency in [3] is 30.6 µM (active). Further, the outcome in [4] was inactive.

In the case of `Cn1sccc1=O`, the Potency result in [5], in [2], in test [3] and in test [6] was “inactive” throughout.

Take `Oc1ccc(Cc2ccccc2)cc1`: the Potency entry in [5], in [7], in test [3] and in [6] was “inactive” each time.

`CCOC(=O)[C@H](CCc1ccccc1)N[C@H]1CCc2ccccc2N(CC(=O)O)C1=O`: the Potency entry in [1], in test [5] and in [7] was “inactive” in each case.

In the case of `COc1ccc([C@@H]2Sc3ccccc3N(CCN(C)C)C(=O)[C@@H]2OC(C)=O)cc1`, the Potency result in test [5], in [7], in [8], in test [3] and in [6] was “inactive” each time. For the same compound, the call in test [4] was inactive.

Turning to `Cc1cc(NC(=O)C(=O)O)cc(C)c1Oc1ccc(O)c2c1CCC2`, the Potency result in test [5], in [8], in test [3] and in test [6] was “inactive” each time. Also, the compound was called inactive in [4].

On to `NC(N)=N/N=C/c1c(Cl)cccc1Cl`, for which the Potency result in test [1], in test [5], in test [2], in test [3] and in test [6] was “inactive” each time. Moreover, the call in [4] was inactive.

`NCc1ccccc1`: the Potency entry in [5], in test [7], in [8] and in test [6] was “inactive” throughout. For the same compound, in [4], the compound was classed as inactive.

As for `CCCCCOC(=O)c1ccc(O)cc1`, the Potency result in test [1], in test [5], in test [2], in test [7], in test [3] and in test [6] was “inactive” throughout.

Regarding `CC[C@]12CCCN3CCc4c(n(c5ccccc45)C(=O)C1)[C@@H]32`, the Potency entry in [9], in [2], in [7], in [8], in test [3] and in test [6] was “inactive” in each case. Also, the result in test [4] was inactive.

On to `Nc1ccc(C(=O)N2CC3CC(CN(Cc4ccccc4)C3)C2)cc1`, for which the Potency result in test [7], in test [8], in [3] and in [6] was “inactive” throughout.

Take `CCN(CC)CCNC(C(=O)OCCC(C)C)c1ccccc1` (stereo not drawn): the Potency entry in test [9], in test [2], in test [10], in test [8] and in [3] was “inactive” throughout. Besides, the result in test [4] was inactive.

With `CC(=O)c1ccc2c(c1)[C@H](NC(=O)c1ccc(F)cc1)[C@@H](O)C(C)(C)O2`, the Potency entry in [5], in [2], in [3] and in test [6] was “inactive” in each case. In [4], the compound was classed as inactive.

Take `CC(Cc1cccc(C(F)(F)F)c1)NCCOC(=O)c1ccccc1` (stereo not drawn): the Potency entry in test [1] and in test [2] was “inactive” in each case. The Potency in test [7], in [3] and in [6] was 23.7 µM (active) throughout.

Turning to `CC[C@@H]1C[C@H](N(Cc2cc(C(F)(F)F)cc(C(F)(F)F)c2)C(C)=O)c2cc(C(F)(F)F)ccc2N1C(=O)OC(C)C`, the Potency result in test [5], in [2], in test [10], in test [7], in test [3] and in test [6] was “inactive” in each case. In addition, the compound was called inactive in test [4].

On to `CC(=O)N(CC(=O)N(C)C)c1ccccc1`, for which the Potency result in [7], in test [3] and in [6] was “inactive” throughout. Further, the call in [4] was inactive.

For `Nc1cnn([C@@H]2O[C@H](CO)[C@@H](O)[C@H]2O)c(=O)n1`, the Potency result in test [5], in [7], in test [8], in [3] and in test [6] was “inactive” in each case. For the same compound, the result in test [4] was inactive.

For `O=CNc1ccccc1`, the Potency result in test [1], in [5], in test [2], in test [7], in test [8] and in test [3] was “inactive” throughout. In addition, the Potency result in test [6] was “inactive”. In test [4], the call was inactive.

As for `CCCCCCCCCC=O`, the Potency result in test [9], in test [5], in test [3] and in [6] was “inactive” each time. The result in test [4] was inactive.

Turning to `C=CC(C)(CCC=C(C)C)OC(=O)c1ccccc1` (stereo not drawn), the Potency entry in [5], in [8] and in test [3] was “inactive” each time.

With `COC(Cc1ccccc1)OC`, the Potency result in test [5], in test [2], in [10], in [8], in test [3] and in test [6] was “inactive” each time. In addition, the result in test [4] was inactive.

As to `CCCCOC(=O)c1ccccc1C(=O)OCC(CC)CCCC` (stereo not drawn), the Potency entry in [1], in test [5], in test [2], in test [10], in test [8] and in test [3] was “inactive” in each case. In addition, the Potency result in test [6] is “inactive”. Moreover, the result in [4] was inactive.

Take `CC(C)c1cccc(C(C)C)c1NC(=O)NS(=O)(=O)c1cc(C(C)(C)O)co1`: the Potency entry in test [7] and in test [6] was “inactive” each time. The outcome in [4] was inactive.

For the compound `CCC(C)N(C)C(=O)c1cc2ccccc2c(-c2ccccc2Cl)n1` (stereo not drawn), the Potency result in test [1], in test [5], in [10], in test [7], in test [3] and in [6] was “inactive” throughout. Also, the compound was classed as inactive in test [4].

For `O=C(/C=C/c1ccc(O)c(O)c1)O[C@@H]1C[C@](O)(C(=O)O)C[C@@H](O)[C@H]1O`, the Potency entry in test [5], in test [7], in [3] and in [6] was “inactive” in each case. Also, the result in [4] was inactive.

Consider `CC(C)(C)c1cc(O)c(C(C)(C)C)cc1O`, for which the Potency result in test [1], in test [5], in [2] and in test [6] was “inactive” in each case. The outcome in test [4] was inactive.

`COc1cc(C(C)(C)C)c(O)c(C(C)(C)C)c1`: the Potency entry in [5], in [2], in [7], in test [8], in test [3] and in test [6] was “inactive” each time. In addition, in test [4], the call was inactive.

On to `Cc1nc2ccccc2n1Cc1ccc(Cl)cc1`, for which the Potency entry in test [9], in test [2], in test [7] and in test [6] was “inactive” each time. Moreover, the call in test [4] was inactive.

As for `O=S1(=O)c2cccc3cccc(c23)N1CCCN1CCN(c2ccc(F)cc2)CC1`, the Potency result in [5], in test [2], in test [7] and in test [6] was “inactive” in each case.

With `O=C1Nc2cc(Cl)ccc2Oc2ccccc21`, the Potency result in test [10], in test [7], in test [3] and in test [6] was “inactive” throughout. For the same compound, in test [4], the call was inactive.

Take `O=[N+]([O-])c1cccc(Cl)c1Cl`: the Potency result in [5], in test [2], in test [8], in test [3] and in [6] was “inactive” throughout. Also, the compound was called inactive in test [4].

As to `O=C(O)c1cn(C2CC2)c2cc(Cl)c(F)cc2c1=O`, the Potency entry in test [7], in test [8], in [3] and in [6] was “inactive” each time. For the same compound, the outcome in [4] was inactive.

Take `CCCCCCc1ccc(N)cc1`: the Potency result in test [9], in test [5] and in [6] was “inactive” throughout. The call in test [4] was inactive.

For the compound `Nc1nc(N)c2nc(CNc3ccc(C(=O)N[C@@H](CCC(=O)O)C(=O)O)cc3)cnc2n1`, the Potency entry in [9], in test [5] and in test [6] was “inactive” each time.

Take `COc1ccc2[nH]c(S(=O)Cc3ncc(C)c(OC)c3C)nc2n1` (stereo not drawn): the Potency entry in [9], in test [5], in test [3] and in test [6] was “inactive” each time. Moreover, in test [8], the Potency was 10.6 µM (active). Besides, the compound was classed as inactive in test [4].
